Results taken from PubChem BioAssay (EPA / NIEHS).
Inconclusive results are not listed. Calls of active or inactive are those of the source. Rule for the calls: active = hit-call score of the fitted dose curve at least 0.9, where 1 is the maximum; inconclusive = response in the unintended direction; inactive = score below 0.9.

Columns and labels:
[1] = system: guinea pig Muscarinic, Peripheral (Mperiperal) Receptor, Non-selective Binding, gene 100379235; assay: NVS_GPCR_gMPeripheral_NonSelective: NovaScreen (NVS) G Protein-Coupled Receptor Assay for guinea pig Muscarinic, Peripheral (Mperiperal) Receptor, Non-selective Binding (AID 2283250)
In short: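 Screened in duplicate at 25 uM, hits retested in concentration series to 50 uM max, using bladder membrane radioligand displacement from guinea pig. Filtration and scintillation counting 1 h post-dose, fitted relative to DMSO.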

[2] = biological target: human Serotonin, 5-Hydroxytryptamine Receptor 5A (5HT5A), HTR5A (gene 3361) (UniProt P47898); assay: NVS_GPCR_h5HT5A: NovaScreen (NVS) G Protein-Coupled Receptor Assay for human Serotonin, 5-Hydroxytryptamine Receptor 5A (5HT5A) (AID 2283251)
Sequence of human Serotonin, 5-Hydroxytryptamine Receptor 5A (5HT5A), HTR5A (gene 3361) (P47898 whole entry, looked up): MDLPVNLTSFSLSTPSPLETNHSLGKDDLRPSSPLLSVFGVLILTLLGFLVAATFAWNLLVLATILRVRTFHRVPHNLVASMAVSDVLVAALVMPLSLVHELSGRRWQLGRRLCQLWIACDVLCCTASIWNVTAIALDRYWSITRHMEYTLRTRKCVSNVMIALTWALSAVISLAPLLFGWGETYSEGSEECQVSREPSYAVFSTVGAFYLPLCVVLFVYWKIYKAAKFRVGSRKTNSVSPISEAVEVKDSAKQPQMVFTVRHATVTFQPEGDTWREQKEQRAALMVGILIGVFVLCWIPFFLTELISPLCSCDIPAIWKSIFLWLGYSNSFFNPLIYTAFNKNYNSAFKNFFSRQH
In short: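 Membranes from HEK293 cells, radioligand binding read by filtration and scintillation after 1 h. Single-concentration duplicate testing at 25 uM, then concentration-response for actives; positive-direction fitting relative to DMSO.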

[3] = biological target: guinea pig Opioid, Kappa 1 Receptor (OpiateK), OPRK1 (gene 100135587) (UniProt P41144); assay: NVS_GPCR_gOpiateK: NovaScreen (NVS) G Protein-Coupled Receptor Assay for guinea pig Opioid, Kappa 1 Receptor (OpiateK) (AID 2283252);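 note: radioligand displacement from kappa opioid receptor in guinea pig cerebellar membranes; active means reduced radioligand binding relative to DMSO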
Sequence of guinea pig Opioid, Kappa 1 Receptor (OpiateK), OPRK1 (gene 100135587) (P41144 whole entry, looked up): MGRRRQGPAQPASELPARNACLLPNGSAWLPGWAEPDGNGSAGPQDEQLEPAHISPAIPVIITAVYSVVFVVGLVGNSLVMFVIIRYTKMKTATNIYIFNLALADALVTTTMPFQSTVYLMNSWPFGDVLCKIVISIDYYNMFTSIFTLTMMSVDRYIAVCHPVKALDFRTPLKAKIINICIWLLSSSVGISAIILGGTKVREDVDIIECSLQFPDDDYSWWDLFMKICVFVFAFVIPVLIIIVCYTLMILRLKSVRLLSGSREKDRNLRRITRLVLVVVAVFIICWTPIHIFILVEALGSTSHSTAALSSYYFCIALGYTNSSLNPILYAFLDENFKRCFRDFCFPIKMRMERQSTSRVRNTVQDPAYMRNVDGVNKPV
In short: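 Radioligand competition binding using guinea pig cerebellum membrane fraction; 2 h exposure; filter radiodetection. Single concentration 25 uM (duplicate), follow-up concentration-response for actives.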

[4] = biological target: human Serotonin, 5-Hydroxytryptamine Receptor 6 (5HT6), HTR6 (gene 3362) (UniProt P50406); assay: NVS_GPCR_h5HT6: NovaScreen (NVS) G Protein-Coupled Receptor Assay for human Serotonin, 5-Hydroxytryptamine Receptor 6 (5HT6) (AID 2283253)
Sequence of human Serotonin, 5-Hydroxytryptamine Receptor 6 (5HT6), HTR6 (gene 3362) (P50406 whole entry, looked up): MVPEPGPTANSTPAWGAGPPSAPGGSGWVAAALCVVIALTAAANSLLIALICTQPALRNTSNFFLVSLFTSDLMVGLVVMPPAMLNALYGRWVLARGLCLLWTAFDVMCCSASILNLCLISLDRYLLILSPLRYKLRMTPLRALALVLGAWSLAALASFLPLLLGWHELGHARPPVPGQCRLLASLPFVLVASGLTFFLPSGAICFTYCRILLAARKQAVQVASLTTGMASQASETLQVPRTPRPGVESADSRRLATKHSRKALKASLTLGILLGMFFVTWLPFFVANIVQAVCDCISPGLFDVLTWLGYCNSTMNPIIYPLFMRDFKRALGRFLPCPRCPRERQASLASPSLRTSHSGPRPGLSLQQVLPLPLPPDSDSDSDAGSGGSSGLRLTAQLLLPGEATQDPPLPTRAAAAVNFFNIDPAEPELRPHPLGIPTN
In short: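 Filter scintillation counting of radioligand displacement from HEK293-expressed 5HT6, 1 hour post-dose, with loss of signal relative to DMSO. Single 25 uM duplicates first, with concentration series for confirmation.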

[5] = biological target: human Serotonin, 5-Hydroxytryptamine Receptor 7 (5HT7), HTR7 (gene 3363) (UniProt P34969); assay: NVS_GPCR_h5HT7: NovaScreen (NVS) G Protein-Coupled Receptor Assay for human Serotonin, 5-Hydroxytryptamine Receptor 7 (5HT7) (AID 2283255);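 note: hits reduce specific radioligand binding relative to DMSO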
Sequence of human Serotonin, 5-Hydroxytryptamine Receptor 7 (5HT7), HTR7 (gene 3363) (P34969 whole entry, looked up): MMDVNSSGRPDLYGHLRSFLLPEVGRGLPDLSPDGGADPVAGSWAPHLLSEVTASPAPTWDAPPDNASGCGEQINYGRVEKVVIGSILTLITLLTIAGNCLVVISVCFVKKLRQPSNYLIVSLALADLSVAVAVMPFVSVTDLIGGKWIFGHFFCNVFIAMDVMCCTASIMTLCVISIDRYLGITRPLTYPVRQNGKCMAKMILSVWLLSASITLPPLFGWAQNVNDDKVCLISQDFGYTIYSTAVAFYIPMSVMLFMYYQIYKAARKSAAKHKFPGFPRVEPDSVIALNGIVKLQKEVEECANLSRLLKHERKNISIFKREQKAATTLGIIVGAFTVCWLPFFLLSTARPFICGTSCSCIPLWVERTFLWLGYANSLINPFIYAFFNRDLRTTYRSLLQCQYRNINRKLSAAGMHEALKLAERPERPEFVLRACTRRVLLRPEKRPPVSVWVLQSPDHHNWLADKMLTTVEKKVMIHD
In short: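 Filter-bound radioactivity counted after 1 h, with loss of specific radioligand binding fitted against DMSO. Membrane protein came from CHO cells expressing human 5HT7. Chemicals were tested first at 25 uM in duplicate, then in concentration series if active.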

[6] = biological target: human Leukotriene B4 Receptor 1 (LTB4-BLT1), LTB4R (gene 1241) (UniProt Q15722); assay: NVS_GPCR_hLTB4_BLT1: NovaScreen (NVS) G Protein-Coupled Receptor Assay for human Leukotriene B4 Receptor 1 (LTB4-BLT1) (AID 2283271)
Sequence of human Leukotriene B4 Receptor 1 (LTB4-BLT1), LTB4R (gene 1241) (Q15722 whole entry, looked up): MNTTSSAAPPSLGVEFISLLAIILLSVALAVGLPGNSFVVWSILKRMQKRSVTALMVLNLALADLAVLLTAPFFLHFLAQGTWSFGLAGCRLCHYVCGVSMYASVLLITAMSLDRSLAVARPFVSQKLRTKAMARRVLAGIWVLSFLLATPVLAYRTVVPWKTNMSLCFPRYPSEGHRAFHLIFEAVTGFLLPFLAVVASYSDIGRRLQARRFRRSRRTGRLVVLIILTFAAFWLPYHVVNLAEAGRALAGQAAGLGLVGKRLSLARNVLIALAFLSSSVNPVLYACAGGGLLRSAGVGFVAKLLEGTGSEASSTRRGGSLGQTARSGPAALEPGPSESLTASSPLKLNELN
In short: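 Cell-free human neutrophil receptor preparation, 1 h exposure, radioligand binding read by filter scintillation counting. Single 25 uM duplicate screen, then concentration series topping at 50 uM; binding loss scored against DMSO baseline.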

[7] = biological target: Type-1 angiotensin II receptor (Homo sapiens) (UniProt P30556); assay: NVS_GPCR_hAT1: NovaScreen (NVS) G Protein-Coupled Receptor Assay for human Angiotensin II receptor type 1 (AT1) (AID 2283263)
In short: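 Hits from a 25 uM duplicate screen (threshold e.g. 30% inhibition) were run in concentration-response with 50 uM top concentration. Displacement of specific radioligand from KAN-TS membrane preparations measured after 3 h by filter scintillation, DMSO as baseline.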

[8] = biological target: human Adenosine A1 Receptor (AdoRA1), ADORA1 (gene 134) (UniProt P30542); assay: NVS_GPCR_hAdoRA1: NovaScreen (NVS) G Protein-Coupled Receptor Assay for human Adenosine A1 Receptor (AdoRA1) (AID 2283254)
Sequence of human Adenosine A1 Receptor (AdoRA1), ADORA1 (gene 134) (P30542 whole entry, looked up): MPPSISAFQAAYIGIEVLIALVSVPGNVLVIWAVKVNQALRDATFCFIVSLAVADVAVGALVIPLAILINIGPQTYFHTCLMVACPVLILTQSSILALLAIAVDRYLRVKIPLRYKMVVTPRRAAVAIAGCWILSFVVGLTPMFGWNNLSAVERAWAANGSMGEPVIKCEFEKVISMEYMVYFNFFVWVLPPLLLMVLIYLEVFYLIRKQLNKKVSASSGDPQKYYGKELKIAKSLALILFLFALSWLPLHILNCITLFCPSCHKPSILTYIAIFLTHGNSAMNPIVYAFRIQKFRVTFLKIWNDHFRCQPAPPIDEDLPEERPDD
In short: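 Membranes from human cortical tissue were incubated with radioligand and test chemical for 1 hour, then filtered and counted. Activity was taken as signal loss relative to DMSO, screened at 25 uM in duplicate before concentration-response follow-up.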

[9] = biological target: human Histamine 1 Receptor (H1), HRH1 (gene 3269) (UniProt P35367); assay: NVS_GPCR_hH1: NovaScreen (NVS) G Protein-Coupled Receptor Assay for human Histamine 1 Receptor (H1) (AID 2283268)
In short: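 Filter-based scintillation detection of radioligand binding to human H1, 1 h incubation; chemicals screened in duplicate at 25 uM, then concentration-response; signal loss relative to DMSO taken as activity.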

[10] = biological target: Muscarinic acetylcholine receptor M3 (Homo sapiens) (UniProt P20309); assay: NVS_GPCR_hM3: NovaScreen (NVS) G Protein-Coupled Receptor Assay for human Muscarinic, M3 Receptor (AID 2283272)
Sequence of Muscarinic acetylcholine receptor M3 (Homo sapiens) (P20309 whole entry, looked up): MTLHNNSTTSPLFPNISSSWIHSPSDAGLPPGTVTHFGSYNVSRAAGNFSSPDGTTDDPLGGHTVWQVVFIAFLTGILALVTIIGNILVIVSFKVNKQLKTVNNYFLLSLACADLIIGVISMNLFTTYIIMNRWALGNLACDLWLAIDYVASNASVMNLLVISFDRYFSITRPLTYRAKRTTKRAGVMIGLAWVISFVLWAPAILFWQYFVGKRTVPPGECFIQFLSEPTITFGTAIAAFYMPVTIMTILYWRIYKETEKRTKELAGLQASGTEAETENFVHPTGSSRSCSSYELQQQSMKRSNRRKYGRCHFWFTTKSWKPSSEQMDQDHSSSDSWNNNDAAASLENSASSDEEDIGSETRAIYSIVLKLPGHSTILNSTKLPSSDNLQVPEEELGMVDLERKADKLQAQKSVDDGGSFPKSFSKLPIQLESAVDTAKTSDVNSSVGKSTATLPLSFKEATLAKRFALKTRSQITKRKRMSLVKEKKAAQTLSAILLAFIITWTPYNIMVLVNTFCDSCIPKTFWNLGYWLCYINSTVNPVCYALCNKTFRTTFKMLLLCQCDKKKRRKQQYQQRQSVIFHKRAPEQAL
In short: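 Radioligand displacement binding on human M3 receptor in CHO-derived membranes, 1 h incubation, filter-based scintillation counting. Primary screen in duplicate at 25 uM; actives followed up in concentration series; loss of signal versus DMSO.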

[11] = biological target: human Dopamine Receptor D2 (DRD2), DRD2 (gene 1813) (UniProt P14416); assay: NVS_GPCR_hDRD2s: NovaScreen (NVS) G Protein-Coupled Receptor Assay for human Dopamine Receptor D2 (DRD2) (AID 2283266)
In short: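 Test compound (25 uM, duplicate in the primary screen; concentration series at follow-up) competed with radioligand for human DRD2 in CHO-derived membrane protein. Filter-based scintillation counting was done 1.5 hours after dosing, with loss of signal analysed against DMSO.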

[12] = biological target: human Adrenergic, Alpha 2A Receptor (Adra2A), ADRA2A (gene 150) (UniProt P08913); assay: NVS_GPCR_hAdra2A: NovaScreen (NVS) G Protein-Coupled Receptor Assay for human Adrenergic, Alpha 2A Receptor (Adra2A) (AID 2283257)
Sequence of human Adrenergic, Alpha 2A Receptor (Adra2A), ADRA2A (gene 150) (P08913 whole entry, looked up): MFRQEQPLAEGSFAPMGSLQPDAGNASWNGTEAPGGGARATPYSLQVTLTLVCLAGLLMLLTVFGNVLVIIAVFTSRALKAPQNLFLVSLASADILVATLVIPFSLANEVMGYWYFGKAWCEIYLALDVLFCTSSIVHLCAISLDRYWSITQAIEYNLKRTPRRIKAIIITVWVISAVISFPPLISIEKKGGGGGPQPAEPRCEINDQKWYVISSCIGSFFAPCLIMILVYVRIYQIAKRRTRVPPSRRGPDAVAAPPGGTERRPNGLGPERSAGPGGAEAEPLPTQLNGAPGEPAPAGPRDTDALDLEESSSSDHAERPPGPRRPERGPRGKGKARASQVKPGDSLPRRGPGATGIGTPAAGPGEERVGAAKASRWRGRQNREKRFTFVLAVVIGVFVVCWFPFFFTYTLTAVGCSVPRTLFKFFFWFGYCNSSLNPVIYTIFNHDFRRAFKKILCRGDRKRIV
In short: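 Displacement of a specific radioligand from HT29 membrane protein was counted by filter scintillation after 1 h. Compounds were screened in duplicate at 25 uM, and actives were retested in concentration series. Fitting was positive-direction against DMSO.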

[13] = biological target: human Adrenergic, Alpha 2c Receptor (Adra2C), ADRA2C (gene 152) (UniProt P18825); assay: NVS_GPCR_hAdra2C: NovaScreen (NVS) G Protein-Coupled Receptor Assay for human Adrenergic, Alpha 2c Receptor (Adra2C) (AID 2283259)
Sequence of human Adrenergic, Alpha 2c Receptor (Adra2C), ADRA2C (gene 152) (P18825 whole entry, looked up): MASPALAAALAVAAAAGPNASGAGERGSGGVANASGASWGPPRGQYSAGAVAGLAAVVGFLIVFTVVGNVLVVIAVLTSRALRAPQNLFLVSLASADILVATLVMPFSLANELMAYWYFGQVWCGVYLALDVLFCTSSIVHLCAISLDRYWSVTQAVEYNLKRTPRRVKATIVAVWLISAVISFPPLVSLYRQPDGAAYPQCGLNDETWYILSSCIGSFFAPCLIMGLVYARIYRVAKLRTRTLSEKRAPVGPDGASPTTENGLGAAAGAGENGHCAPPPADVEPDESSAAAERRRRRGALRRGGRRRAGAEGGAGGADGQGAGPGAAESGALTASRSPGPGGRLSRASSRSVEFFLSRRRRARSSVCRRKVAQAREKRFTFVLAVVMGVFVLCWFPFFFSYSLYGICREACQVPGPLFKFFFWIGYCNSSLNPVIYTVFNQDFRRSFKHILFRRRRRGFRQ
In short: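 Screened first in duplicate at 25 uM, with actives then run as concentration series. Membranes from Sf9 cells were exposed for 1 h, and displacement of radioligand was counted after filtration, using DMSO as baseline.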

[14] = biological target: Muscarinic acetylcholine receptor M1 (Homo sapiens) (UniProt P11229); assay: NVS_GPCR_hM1: NovaScreen (NVS) G Protein-Coupled Receptor Assay for human Muscarinic, M1 Receptor (AID 2283270)
In short: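 Actives from a duplicate 25 uM single-point screen were retested in concentration series. Binding measured as displacement of a radioligand from CHO-derived receptor preparation, 1 h incubation, filtration and scintillation counting, analysed as signal loss against DMSO.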

[15] = biological target: human Adrenergic, Beta 1 Receptor (Adrb1), ADRB1 (gene 153) (UniProt P08588); assay: NVS_GPCR_hAdrb1: NovaScreen (NVS) G Protein-Coupled Receptor Assay for human Adrenergic, Beta 1 Receptor (Adrb1) (AID 2283258)
Sequence of human Adrenergic, Beta 1 Receptor (Adrb1), ADRB1 (gene 153) (P08588 whole entry, looked up): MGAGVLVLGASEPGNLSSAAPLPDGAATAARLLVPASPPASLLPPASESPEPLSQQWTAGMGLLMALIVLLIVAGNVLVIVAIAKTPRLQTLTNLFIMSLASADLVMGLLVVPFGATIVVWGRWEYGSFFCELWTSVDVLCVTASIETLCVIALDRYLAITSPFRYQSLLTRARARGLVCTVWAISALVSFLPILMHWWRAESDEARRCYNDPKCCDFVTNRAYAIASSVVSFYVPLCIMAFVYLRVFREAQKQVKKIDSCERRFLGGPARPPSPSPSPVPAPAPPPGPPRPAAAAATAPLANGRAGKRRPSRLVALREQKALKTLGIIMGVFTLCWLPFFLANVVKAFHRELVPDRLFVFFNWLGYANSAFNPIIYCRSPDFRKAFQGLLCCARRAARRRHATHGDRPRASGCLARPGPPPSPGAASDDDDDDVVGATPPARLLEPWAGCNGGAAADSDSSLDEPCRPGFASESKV
In short: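 Membranes/protein extracted from human neuroepithelioma cells, radioligand competition binding read by filtration and scintillation 2 h post-dose. Single 25 uM duplicate screen, then concentration-response follow-up; DMSO as negative control.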

[16] = biological target: D(1A) dopamine receptor (Homo sapiens) (UniProt P21728); assay: NVS_GPCR_hDRD1: NovaScreen (NVS) G Protein-Coupled Receptor Assay for human Dopamine Receptor D1 (DRD1) (AID 2283269)
Sequence of D(1A) dopamine receptor (Homo sapiens) (P21728 whole entry, looked up): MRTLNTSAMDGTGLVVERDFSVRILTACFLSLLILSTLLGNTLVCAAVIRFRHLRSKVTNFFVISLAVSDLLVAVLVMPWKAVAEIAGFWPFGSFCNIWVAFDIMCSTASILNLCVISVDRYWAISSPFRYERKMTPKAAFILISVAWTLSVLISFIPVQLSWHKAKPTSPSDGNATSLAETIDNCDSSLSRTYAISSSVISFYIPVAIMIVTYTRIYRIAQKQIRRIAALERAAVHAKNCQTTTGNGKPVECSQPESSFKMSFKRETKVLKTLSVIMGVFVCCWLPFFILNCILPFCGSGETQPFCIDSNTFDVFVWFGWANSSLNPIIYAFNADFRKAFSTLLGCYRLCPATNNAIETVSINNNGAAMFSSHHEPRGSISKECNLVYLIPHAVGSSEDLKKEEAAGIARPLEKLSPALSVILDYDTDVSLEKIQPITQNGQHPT
In short: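 Cell-free radioligand binding to human DRD1 from HEK293 membranes, read 1 h after dosing by filter-based scintillation counting. Loss of signal versus DMSO baseline marks displacement. Primary screen at 25 uM single concentration in duplicate; actives followed up in concentration series.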

COP(=O)(OC)O/C(C)=C/C(=O)N(C)C
outcome [1]: inactive

CCCCC(O)(Cn1cncn1)c1ccc(Cl)cc1Cl (stereo unspecified)
outcome [2]: inactive
AC50 [3]: 17.8 µM (active)
outcome [4]: inactive
AC50 [5]: 16.6 µM (active)
outcome [6]: inactive

CC1(C)C(C=C(Cl)Cl)C1C(=O)OC(C#N)c1cccc(Oc2ccccc2)c1 (stereo unspecified)
outcome [2]: inactive
AC50 [5]: 6.91 µM (active)
outcome [7]: inactive

CCOc1nc(F)cc2nc(S(=O)(=O)Nc3c(Cl)cccc3Cl)nn12
outcome [1]: inactive

CC(C)N1C(=O)N(c2ccccc2)CSC1=NC(C)(C)C
outcome [2]: inactive
outcome [4]: inactive

CCC(C)n1c(=O)[nH]c(C)c(Br)c1=O (stereo unspecified)
AC50 [8]: 15.2 µM (active)
AC50 [5]: 14 µM (active)
outcome [9]: inactive
outcome [10]: inactive

CCN(CC)C(=O)C(C)Oc1cccc2ccccc12 (stereo unspecified)
AC50 [3]: 25 µM (active)

OC(c1ccc(Cl)cc1)(c1ccc(Cl)cc1)C(Cl)(Cl)Cl
outcome [2]: inactive
outcome [5]: inactive
outcome [11]: inactive

COCC(C)N(C(=O)CCl)c1c(C)csc1C (stereo unspecified)
AC50 [3]: 15.5 µM (active)
outcome [6]: inactive

Cn1c(-c2ccccc2)cc(-c2ccccc2)[n+]1C
AC50 [1]: 6.52 µM (active)
AC50 [3]: 12 µM (active)
AC50 [5]: 14.8 µM (active)
AC50 [12]: 1.32 µM (active)
AC50 [13]: 3.74 µM (active)
AC50 [14]: 2.84 µM (active)
AC50 [10]: 9.02 µM (active)

CCOC(=O)C(C)OC(=O)c1cc(Oc2ccc(C(F)(F)F)cc2Cl)ccc1[N+](=O)[O-] (stereo unspecified)
AC50 [2]: 6.67 µM (active)
AC50 [5]: 15.3 µM (active)

CC1(C)C(C(=O)OC(C#N)c2cccc(Oc3ccccc3)c2)C1(C)C (stereo unspecified)
AC50 [2]: 25 µM (active)
AC50 [5]: 25 µM (active)

CC(C)=CC1C(C(=O)OCc2coc(Cc3ccccc3)c2)C1(C)C (stereo unspecified)
AC50 [2]: 25 µM (active)
outcome [5]: inactive
AC50 [15]: 25 µM (active)
AC50 [13]: 25 µM (active)
AC50 [16]: 11.5 µM (active)

CO/N=C(/C1=NOCCO1)c1ccccc1Oc1ncnc(Oc2ccccc2Cl)c1F
outcome [2]: inactive
outcome [3]: inactive
outcome [8]: inactive
